A selection: hits, their analogues and other compounds. The true share with any hit is near 3.4%.
GalR3 antagonist = GalR3 antagonists in HEK293 cells, primary screen, cell-based, fluorescence readout | Galanin receptor type 3 (Homo sapiens), O60755 | HEK293 GalR3-CNG cAMP membrane potential fluorescence; galR3 body fused to GalR1 C-terminus | inhibition, % at 3 µM | actives 0.44% (n = 360,000) | AID 651719, 2012;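 active = inhibition above the screen-wide average plus 3 SD, cut at about 13% in these data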;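 note: forskolin and galanin both at EC90 stimulate the cells; cAMP rise reported by CNG channel membrane potential dye signal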
Target sequence (O60755 1-299 limits assumed): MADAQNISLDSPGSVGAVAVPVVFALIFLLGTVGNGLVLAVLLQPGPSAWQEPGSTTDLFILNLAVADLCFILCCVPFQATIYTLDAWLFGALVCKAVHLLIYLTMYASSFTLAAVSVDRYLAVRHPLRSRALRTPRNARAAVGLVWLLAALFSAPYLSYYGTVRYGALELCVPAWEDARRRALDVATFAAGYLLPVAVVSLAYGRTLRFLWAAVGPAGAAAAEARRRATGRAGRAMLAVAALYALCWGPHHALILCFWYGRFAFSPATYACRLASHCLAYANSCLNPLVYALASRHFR
Cardio protect = cardioprotection against H2O2-induced cell death, primary screen, uHTS, H9c2 cells, ATPLite luminescence | H9c2 cardiomyocytes, H2O2 injury protection, 2 h | protection from H2O2 cell death, % at 20 µM | actives 0.63% (n = 360,000) | AID 588492, 2011;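 active = compounds giving at least 50% protection of heart cells from peroxide-induced death in the single-dose screen, raw or plate-pattern-corrected value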
GAA850 FXN act = FXN promoter activators, primary screen, cell-based, luciferase luminescence, HEK293 lucGAA850; actives 0.56% (n = 360,000); HEK293 lucGAA850 FXN promoter luciferase reporter, 24 h; percent of 10 µM SAHA response; activation, % at 6 µM;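 active = activation above the average of all compounds screened plus 3 SD, cutoff fixed separately per campaign, cut at about 7.5% in these data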
Gli-Sufu antag = Gli-Sufu pathway antagonists, primary screen, luciferase luminescence, Sufu-KO-LIGHT cells, uHTS | Sufu-KO-LIGHT fibroblasts, Gli luciferase reporter luminescence | inhibition, % at 5 µM | actives 0.74% (n = 340,000) | AID 588413, 2011;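 active = inhibition above about 55%, limit read from the data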
SMARCA2 act = SMARCA2 (BRM) function activators, primary screen, cell-based, luminescence, high throughput | MG213 cells, MMTV-luciferase reporter, dexamethasone, overnight | activation, % at 9.1 µM | actives 1% (n = 370,000) | AID 652017, 2013; in the data active = activation above about 7.8%
COUP-TFII inh = NR2F2 transcriptional activity inhibitors, primary screen, cell-based, luciferase reporter, HEK293T, luminescence | COUP transcription factor 2 (Homo sapiens), P24468 | HEK293T NGFI-A luciferase reporter | actives 0.7% (n = 370,000) | inhibition, % at 8.6 µM | AID 686940, 2013;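 active = inhibition above a per-plate cutoff, mean inhibition of test wells between control levels plus 3 SD, cut at about 38% in these data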;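 note: cells cotransfected with COUP-TFII expression vector driving the NGFI-A reporter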
Of the large screens only hits and unclear results are named; the others gave an inactive call.

COc1ccccc1OCC(=O)NN=C(Cc1ccccc1)Cc1ccccc1	none
CCCNC(=O)c1ccc2c(=O)c(O)c(-c3cccc(Br)c3)[nH]c2c1	Cardio protect 54
O=C(N/N=C/c1ccccn1)c1cccs1	Cardio protect 56
CCN(CC)S(=O)(=O)c1ccc(N2CCOCC2)c(NC(=O)CCOc2ccccc2)c1	none
O=C1c2ccccc2NC(c2ccc([N+](=O)[O-])cc2)N1O (stereo not drawn)	Cardio protect 62
O=C(COC(=O)COc1ccccc1F)NCCc1ccc(F)cc1	none
O=C(N/N=C/c1ccccn1)c1sc2ccccc2c1Cl	GAA850 FXN act 13
COc1ccccc1NC(=O)COc1ccccc1	none
COCCn1c(CCC(=O)O)ccc1-c1cccs1	none
COc1cc(/C=N/NC(=O)c2ccncc2)ccc1OCC(=O)Nc1ccc(C)c(C)c1	Cardio protect 52.0
O=c1[nH]nc(-c2ccc(NCCO)c([N+](=O)[O-])c2)c2ccccc12	Cardio protect 68
CC(C)CCN(C)C1CCN(C(=O)Nc2ccccc2)CC1	SMARCA2 act 7.8 (no result: GalR3 antagonist, Cardio protect, GAA850 FXN act, Gli-Sufu antag)
O=C(N=C1c2ccccc2CN1c1ccc(F)c(Cl)c1)c1cccnc1Cl	none (no result: Cardio protect, GAA850 FXN act, Gli-Sufu antag)
Cc1cc(C)cc(NC(=O)c2ccc(CN3CCc4ccccc4C3)cc2)c1	none
O=C(NCC1CC1)c1ccc(Nc2nc3ccc(Br)cc3[nH]2)cc1	none
CCOc1ccc2nc(N3C(=O)C(O)=C(C(=O)c4ccco4)C3c3ccco3)sc2c1 (stereo not drawn)	SMARCA2 act 7.9
O=C(COc1ccccc1C(=O)N/N=C\c1ccc(O)c(O)c1)N/N=C/c1ccc(O)c(O)c1	Cardio protect 53.7 (no result: GalR3 antagonist, SMARCA2 act, COUP-TFII inh)
Oc1ccc(Cl)cc1C=Nc1ccc2c3c(cccc13)CC2	Cardio protect 91
CC(C)(C)N(NC(=O)Nc1ccc(Cl)c(Cl)c1)C(=O)c1ccccc1	none
O=C(CSC(=S)N1CCOCC1)Nc1ncc2c(n1)CC(c1ccco1)CC2=O (stereo not drawn)	none
Cc1ccc(/C=N/N2CCN(Cc3ccc(C)cc3)CC2)cc1	none
O=C(CN(C(=O)OCC1c2ccccc2-c2ccccc21)[C@@H](Cc1ccccc1)C(=O)O)OCc1ccc(C(=O)NCc2ccccc2)cc1	none (no result: GalR3 antagonist, Cardio protect, GAA850 FXN act, Gli-Sufu antag)
CC12CCC(C/C1=N\OC(=O)c1c(F)cccc1F)C2(C)C (stereo not drawn)	none
C=CCn1c(O)c(N=NC(=S)Nc2ccc(OC)cc2)c2ccccc21	Cardio protect 56
CCc1nnc(NC(=O)CN2C(=O)N(C)C3(CCCCC3)C2=O)s1	none
NC(=O)[C@@H]1CCCN1C(=O)[C@@H](Cc1ccccc1)NC(=O)[C@H]1O[C@@H](n2ccc(N)nc2=O)[C@H](O)[C@@H]1O	none (no result: Cardio protect, GAA850 FXN act, Gli-Sufu antag)
Cc1ccc(S(=O)(=O)Oc2ccccc2/C=N/O)cc1	none
CCN(CC)C(=O)Cn1nnc(-c2ccc(S(C)(=O)=O)cc2)n1	none
O=C(COc1ccccc1[N+](=O)[O-])Nc1ccc(N2CCN(C(=O)c3cccs3)CC2)cc1	Cardio protect 65.9
COc1ccc(OC)c(/C=N/Nc2nncn2/N=C/c2cc(OC)ccc2OC)c1	Cardio protect 81
